# Experimental data reported in PubChem BioAssay (NCATS).
# Several values for one entry are separate records, joined by “and”; a condition that tells them apart may be missing. Identical values can stand only once. A number with no mark means an inactive call. Inconclusive results are not listed. Where a call stands in place of a potency, no number is given. Activity calls are given as the source filed them. Unless noted, the call rests on the fitted dose curve; in most records, active means well fitted curve in the direction sought with a large enough effect; inconclusive means small, poorly fitted or top-dose-only effect, or another doubt; inactive means no such curve, though single readings can be large; an effect the other way counts as inactive or inconclusive.
# Key:
# [1] = AP1 Signaling Pathway (AID 357; active means well fitted curve in either direction with a large enough effect, not every such curve was filed as active;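 further: ME-180 reporter cells stimulated with EGF at its EC50 level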); conditions: ME-180 AP-1-bla reporter, EGF-induced, beta-lactamase ratio, 5 h
# Method in brief: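 A ratiometric CCF4 readout (405 nm excitation; 460 and 530 nm emission) quantified AP-1-driven beta-lactamase in ME-180 cells after 5 h with compound and EC50 EGF; AC50 values were derived for activators and inhibitors.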
# [2] = NFAT Signaling Pathway (AID 444; active means well fitted curve in either direction with a large enough effect, not every such curve was filed as active;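 further: carbachol stimulus at about its EC50 of 1 µM final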); conditions: Jurkat NFAT-bla M1, carbachol, beta-lactamase ratio, 5 h
# Method in brief: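 Read-out: CCF4 FRET ratio (460 nm/530 nm) after 1 h RT dye loading, used for %activity and AC50 from titration series. Cells: Jurkat NFAT-β-lactamase/M1 line, treated with compound plus 1 uM carbachol for 5 h, 37 °C.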
# [3] = Stat Signaling Pathway (AID 446; active means well fitted curve in either direction with a large enough effect, not every such curve was filed as active;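 further: ME-180 cervical cancer cells given 40 pM IL-6 alongside compound; SIE-controlled beta-lactamase reporter measured as 460/530 nm FRET emission ratio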); conditions: ME-180 (cervical carcinoma) SIE beta-lactamase reporter, IL-6 stimulated, 5 h
# Method in brief: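 IL-6/STAT signaling read in ME-180 cells via an SIE beta-lactamase reporter. Stimulus was 40 pM IL-6 (its AC50) for 5 hrs, so both activation and inhibition register.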
# [4] = molecular target: Glucocorticoid receptor (Homo sapiens) (UniProt P04150); test: GR-GFP Redistribution (AID 450;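 active means compounds whose dose series gives a full or clear partial fitted curve of increased nuclear translocation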; further: potency means the concentration at half of the fitted maximal effect); conditions: U2OS GR-GFP nuclear translocation, laser cytometry, 2 h
# [5] = system: Zika virus NS2B-NS3 protease; test: Primary screen GU AMC qHTS for Zika virus inhibitors (AID 1347154); conditions: Zika NS2B-NS3 unlinked protease, AMC fluorogenic substrate; series mostly up to 54.1 µM; further: nearly all actives have a fitted effect of over 70% in size
# Method in brief: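 Fluorogenic AMC-substrate cleavage by noncovalent NS2B-NS3 protease complex (25 nM, pH 8.0 Tris buffer with Tween 20) followed for 15 minutes at room temperature (~20% conversion). Percent inhibition from ex340/em450 signal change, fitted by 4-parameter Hill equation.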
# [6] = Primary qHTS for small molecule stabilizers of the endoplasmic reticulum resident proteome: Secreted ER Calcium Modulated Protein (SERCaMP) assay (AID 1508630); conditions: SH-SY5Y GLuc-SERCaMP (Gaussia luciferase released on ER calcium loss) secretion, thapsigargin, luminescence; series mostly up to 38.4 µM
# Method in brief: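 GLuc-SERCaMP-expressing SH-SY5Y cells, pretreated 16 h with compound, are challenged with thapsigargin to empty ER calcium stores; after 4 h, coelenterazine is added directly to the medium and luminescence is imaged.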
# [7] = molecular target: Cytochrome P450 1A2 (Homo sapiens) (UniProt P05177); test: p450-cyp1a2 (AID 410; calls by dose curve; further: potency means the concentration at half of the fitted maximal effect); conditions: recombinant CYP1A2, luciferin-ME demethylation, luminescence; series mostly up to 57 µM
# Method in brief: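 Human CYP1A2 (20nM) demethylated Luciferin-ME at its Km (100uM) in 100mM KPO4. After 10 min compound preincubation, NADPH regeneration ran the reaction 60 min at room temperature. Luciferin was read by luminescence, normalized to 57 uM furafylline.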
# [8] = molecular target: Glucocorticoid receptor (Homo sapiens) (UniProt P04150); test: GR-EFC Redistribution (AID 451; calls by dose curve; further: potency means the concentration at half of the fitted maximal effect); conditions: CHO-K1 GR-EFC translocation, beta-gal luminescence, 2 h
# Method in brief: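 Translocation of GR-ED fusion to nuclear EA restores b-gal, read by luminescence after 1 h room-temperature detection. Engineered CHO-K1 biosensor cells, 1,000/well, exposed 2 h at 37 C to titrations up to 46 uM final.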
# [9] = molecular target: Mitogen-activated protein kinase 10 (Mus musculus) (UniProt Q61831); test: JNK3 AlphaScreen Assay (AID 530; active means well fitted curve in either direction with a large enough effect, not every such curve was filed as active;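 further: kinase came from lysate of stimulated human HepG2 cells; signal reports phosphorylation of biotinylated GST-cJun 1-79 at Ser73 with 10 µM ATP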); conditions: JNK3 lysate, c-Jun phosphorylation; series mostly up to 57.1 µM
# Method in brief: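 Room-temperature AlphaScreen kinase assay; pre-activated HepG2 lysate as JNK3 source, biotin-GST-cJun(1-79) substrate, 10 uM ATP, compound 15 min preincubation.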
# [10] = molecular target: 3',5'-cyclic-AMP phosphodiesterase 4B (Homo sapiens) (UniProt Q07343); test: qHTS Assay for Inhibitors of PDE-IV (AID 607; active means well fitted activation curve with a large enough effect in the main read-out, with a control signal flat, not every such curve was filed as active); conditions: HEK293 ACTOne CNG channel cells, membrane potential fluorescence; series mostly up to 22.9 µM
# Method in brief: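 Live HEK293 cells with a modified cyclic nucleotide-gated (CNG) channel report intracellular cAMP via membrane-potential dye fluorescence (ex 535/em 590 nm). Endogenous PDE-IV was targeted. Compounds were tested at up to 22.9 uM final; RO 20-1724 100 uM served as control.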
# [11] = molecular target: Guanine nucleotide-binding protein G(i) subunit alpha-1 (Homo sapiens) (UniProt P63096); test: qHTS Assay for Inhibitors of RGS12 GoLoco Motif Activity (Green Fluorophore) (AID 879); conditions: Galphai1/FITC-RGS12 GoLoco peptide, fluorescence polarization; series mostly up to 57.1 µM;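 further: negative values mean loss of peptide binding seen as reduced polarization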
# Method in brief: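 Fluorescence polarization assay: 50 nM Gαi1 with 10 nM FITC-labeled RGS12 GoLoco peptide in 10 mM Tris pH 7.5, 150 mM NaCl, 0.1 mM GDP, 0.05% NP40, 10 min at room temperature with compound.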
# [12] = molecular target: Cytochrome P450 3A4 (Homo sapiens) (UniProt P08684); test: qHTS Assay for Inhibitors and Substrates of Cytochrome P450 3A4 (AID 884); conditions: recombinant CYP3A4, Luciferin-PPXE luminescence; series mostly up to 57.1 µM; further: potency means the concentration at half of the fitted maximal effect; nearly all actives have a fitted effect of over 50% in size
# Method in brief: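 20 nM human CYP3A4 with 25 uM Luciferin-PPXE (at KM) in 200 mM KPO4, preincubated 10 min with compound; NADPH regeneration started a 60 min RT reaction. Luciferin detected by luminescence, normalized to 57 uM ketoconazole as full inhibition.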
# [13] = molecular target: Cytochrome P450 3A4 (Homo sapiens) (UniProt P08684); test: qHTS Assay for Activators of Cytochrome P450 3A4 (AID 885); conditions: recombinant CYP3A4, Luciferin-PPXE luminescence, 60 min; series mostly up to 57.1 µM; further: nearly all actives have a fitted effect of over 65% in size
# Method in brief: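 Quantitative HTS format: compounds preincubated with 20nM human CYP3A4 and Luciferin-PPXE substrate at KM, reaction started by NADPH regeneration, stopped after 60 min, luciferase luminescence read 20 min later.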
# [14] = molecular target: Cytochrome P450 2C19 (Homo sapiens) (UniProt P33261); test: qHTS Assay for Inhibitors and Substrates of Cytochrome P450 2C19 (AID 899); conditions: recombinant CYP2C19, luciferin-H EGE luminescence; series mostly up to 57.1 µM; further: nearly all actives have a fitted effect of over 60% in size; further: potency means the concentration at half of the fitted maximal effect
# Method in brief: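 Reactions contain 5nM enzyme, 10uM Luciferin-H EGE (KM) and 50mM KPO4; compound preincubates 10 min at 37C, NADPH regeneration starts turnover for 60 min. Luminescence after detection reagent gives activity.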
# [15] = molecular target: Pyruvate kinase PKM (Homo sapiens) (UniProt P14618); test: qHTS Assay for Activators of Human Muscle Pyruvate Kinase (AID 954; active means well fitted curve in the direction sought with a large enough effect, not every such curve was filed as active); conditions: purified human muscle pyruvate kinase, luciferase-coupled luminescence, 1 h; series mostly up to 57.5 µM
# Method in brief: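 Enzyme was run at intermediate activity so both inhibitors and activators could be detected. ATP formed from ADP and PEP by 0.1 nM human PKM2 during a 1 h room-temperature incubation was quantified by coupled luciferase luminescence.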
# [16] = molecular target: alpha-glucosidase (Oryza sativa, rice) (UniProt Q653V4); test: Counterscreen for Glucocerebrosidase Inhibitors: qHTS Assay for Rice alpha-Glucosidase at pH 5.0 (AID 997); conditions: rice alpha-glucosidase enzyme activity; series mostly up to 76.9 µM
# Method in brief: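 Rice alpha-glucosidase (4 nM final) with 400 uM 4-methylumbelliferyl-alpha-D-glucopyranoside in citrate buffer pH 5.0, 20 min at room temperature, stopped at pH 10; fluorescence 365/440 nm, compounds 0.7 nM–77 uM, AC50 from Hill fits.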
# [17] = molecular target: DNA dC->dU-editing enzyme APOBEC-3G (Homo sapiens) (UniProt Q9HC16); test: qHTS for inhibitors of Vif-A3G interactions: Validation (AID 588379); conditions: Vif-A3G protein interaction assay; series mostly up to 46.1 µM
# Method in brief: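 HeLa cells stably expressing Vif and A3G-eYFP, 700 cells/well, incubated overnight at 37 deg C, then exposed to compound overnight at 37 deg C. Inhibition of Vif-mediated degradation read as increased yellow fluorescence (Ex 488/Em 500-530) by laser-scanning cytometry.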
# [18] = molecular target: Cytochrome P450 2C9 (Homo sapiens) (UniProt P11712); test: qHTS Assay for Inhibitors and Substrates of Cytochrome P450 2C9 (AID 883); conditions: recombinant CYP2C9, luciferin-H luminescence, 60 min; series mostly up to 57.1 µM; further: nearly all actives have a fitted effect of over 60% in size
# Method in brief: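 Turnover of Luciferin-H (100uM, KM) by 10nM human CYP2C9 was measured over 60 min at 37C with NADPH regeneration; inhibitors and some substrates reduce luminescence. Data normalized to sulphaphenazole 57uM.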
# DNA dC->dU-editing enzyme APOBEC-3G (Homo sapiens), sequence (Q9HC16 whole entry, looked up): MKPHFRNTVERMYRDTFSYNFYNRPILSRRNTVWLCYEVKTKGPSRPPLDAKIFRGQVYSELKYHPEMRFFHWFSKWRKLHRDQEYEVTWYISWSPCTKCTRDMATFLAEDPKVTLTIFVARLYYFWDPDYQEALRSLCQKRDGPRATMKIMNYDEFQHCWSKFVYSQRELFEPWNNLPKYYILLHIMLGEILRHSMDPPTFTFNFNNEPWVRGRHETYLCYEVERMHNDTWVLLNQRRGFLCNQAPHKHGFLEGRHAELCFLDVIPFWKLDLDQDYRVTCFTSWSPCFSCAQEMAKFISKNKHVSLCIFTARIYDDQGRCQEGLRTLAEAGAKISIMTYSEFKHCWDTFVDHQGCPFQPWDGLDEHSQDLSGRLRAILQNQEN
# Cytochrome P450 2C19 (Homo sapiens), sequence (P33261 whole entry, looked up): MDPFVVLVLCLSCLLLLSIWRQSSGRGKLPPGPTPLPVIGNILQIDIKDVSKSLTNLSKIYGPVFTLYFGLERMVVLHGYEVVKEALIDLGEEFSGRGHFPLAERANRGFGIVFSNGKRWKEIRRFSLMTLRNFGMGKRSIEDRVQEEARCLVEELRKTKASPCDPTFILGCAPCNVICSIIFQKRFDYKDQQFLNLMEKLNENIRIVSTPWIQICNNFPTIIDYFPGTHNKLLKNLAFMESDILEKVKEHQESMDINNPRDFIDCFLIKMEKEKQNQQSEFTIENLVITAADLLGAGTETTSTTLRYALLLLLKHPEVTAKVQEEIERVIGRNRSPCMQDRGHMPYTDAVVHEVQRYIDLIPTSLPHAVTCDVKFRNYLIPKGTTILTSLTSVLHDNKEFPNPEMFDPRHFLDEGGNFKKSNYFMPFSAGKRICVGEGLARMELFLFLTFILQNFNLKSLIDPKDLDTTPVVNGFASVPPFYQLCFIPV
# Cytochrome P450 3A4 (Homo sapiens), sequence (P08684 whole entry, looked up): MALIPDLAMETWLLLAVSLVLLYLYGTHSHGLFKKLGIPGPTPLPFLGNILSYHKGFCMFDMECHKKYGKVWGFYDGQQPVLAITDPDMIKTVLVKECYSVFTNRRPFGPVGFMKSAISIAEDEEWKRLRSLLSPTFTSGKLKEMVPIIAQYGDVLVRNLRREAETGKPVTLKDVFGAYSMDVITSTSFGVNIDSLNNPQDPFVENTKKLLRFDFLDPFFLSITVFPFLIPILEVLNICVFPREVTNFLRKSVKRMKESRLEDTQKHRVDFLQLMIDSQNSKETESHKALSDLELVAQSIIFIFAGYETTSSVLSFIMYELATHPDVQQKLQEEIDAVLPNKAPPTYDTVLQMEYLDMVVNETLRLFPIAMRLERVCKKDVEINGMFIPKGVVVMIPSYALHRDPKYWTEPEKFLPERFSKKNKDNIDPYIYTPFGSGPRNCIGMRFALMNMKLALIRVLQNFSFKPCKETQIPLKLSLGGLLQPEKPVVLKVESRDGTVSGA
# 3',5'-cyclic-AMP phosphodiesterase 4B (Homo sapiens), sequence (Q07343 whole entry, looked up): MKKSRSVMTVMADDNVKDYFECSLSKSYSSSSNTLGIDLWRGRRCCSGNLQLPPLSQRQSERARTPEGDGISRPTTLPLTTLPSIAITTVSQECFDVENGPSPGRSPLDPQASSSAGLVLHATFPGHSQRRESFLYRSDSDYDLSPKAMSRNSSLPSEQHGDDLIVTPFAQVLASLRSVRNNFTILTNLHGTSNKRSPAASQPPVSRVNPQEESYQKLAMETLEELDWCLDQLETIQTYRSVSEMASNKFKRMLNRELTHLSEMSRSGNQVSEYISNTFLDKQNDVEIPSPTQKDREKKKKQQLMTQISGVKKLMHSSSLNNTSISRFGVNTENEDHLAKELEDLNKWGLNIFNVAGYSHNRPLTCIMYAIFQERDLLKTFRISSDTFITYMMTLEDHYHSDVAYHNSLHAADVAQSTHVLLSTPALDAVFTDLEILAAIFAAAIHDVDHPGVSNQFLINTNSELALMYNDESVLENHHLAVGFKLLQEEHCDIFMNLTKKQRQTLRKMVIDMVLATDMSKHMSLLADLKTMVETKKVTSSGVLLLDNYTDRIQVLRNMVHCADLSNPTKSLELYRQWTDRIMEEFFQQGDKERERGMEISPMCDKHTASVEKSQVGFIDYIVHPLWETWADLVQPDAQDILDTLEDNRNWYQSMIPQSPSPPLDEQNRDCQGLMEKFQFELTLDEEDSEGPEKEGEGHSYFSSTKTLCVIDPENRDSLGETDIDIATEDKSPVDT
# Cytochrome P450 1A2 (Homo sapiens), sequence (P05177 whole entry, looked up): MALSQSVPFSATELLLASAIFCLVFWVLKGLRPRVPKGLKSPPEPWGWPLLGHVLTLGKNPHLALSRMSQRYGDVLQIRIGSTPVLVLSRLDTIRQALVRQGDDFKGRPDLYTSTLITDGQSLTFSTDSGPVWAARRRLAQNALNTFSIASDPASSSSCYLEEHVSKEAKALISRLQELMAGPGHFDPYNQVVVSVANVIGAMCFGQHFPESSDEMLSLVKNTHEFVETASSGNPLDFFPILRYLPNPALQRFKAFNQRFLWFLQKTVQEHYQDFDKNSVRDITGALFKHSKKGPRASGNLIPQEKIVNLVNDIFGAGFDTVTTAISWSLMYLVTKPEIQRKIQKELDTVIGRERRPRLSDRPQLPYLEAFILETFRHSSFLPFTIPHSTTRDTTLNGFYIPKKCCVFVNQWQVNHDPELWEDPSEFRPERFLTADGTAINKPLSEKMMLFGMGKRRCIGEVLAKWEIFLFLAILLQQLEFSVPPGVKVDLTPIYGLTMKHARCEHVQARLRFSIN
# Glucocorticoid receptor (Homo sapiens), sequence (P04150 whole entry, looked up, the tested form may be a part): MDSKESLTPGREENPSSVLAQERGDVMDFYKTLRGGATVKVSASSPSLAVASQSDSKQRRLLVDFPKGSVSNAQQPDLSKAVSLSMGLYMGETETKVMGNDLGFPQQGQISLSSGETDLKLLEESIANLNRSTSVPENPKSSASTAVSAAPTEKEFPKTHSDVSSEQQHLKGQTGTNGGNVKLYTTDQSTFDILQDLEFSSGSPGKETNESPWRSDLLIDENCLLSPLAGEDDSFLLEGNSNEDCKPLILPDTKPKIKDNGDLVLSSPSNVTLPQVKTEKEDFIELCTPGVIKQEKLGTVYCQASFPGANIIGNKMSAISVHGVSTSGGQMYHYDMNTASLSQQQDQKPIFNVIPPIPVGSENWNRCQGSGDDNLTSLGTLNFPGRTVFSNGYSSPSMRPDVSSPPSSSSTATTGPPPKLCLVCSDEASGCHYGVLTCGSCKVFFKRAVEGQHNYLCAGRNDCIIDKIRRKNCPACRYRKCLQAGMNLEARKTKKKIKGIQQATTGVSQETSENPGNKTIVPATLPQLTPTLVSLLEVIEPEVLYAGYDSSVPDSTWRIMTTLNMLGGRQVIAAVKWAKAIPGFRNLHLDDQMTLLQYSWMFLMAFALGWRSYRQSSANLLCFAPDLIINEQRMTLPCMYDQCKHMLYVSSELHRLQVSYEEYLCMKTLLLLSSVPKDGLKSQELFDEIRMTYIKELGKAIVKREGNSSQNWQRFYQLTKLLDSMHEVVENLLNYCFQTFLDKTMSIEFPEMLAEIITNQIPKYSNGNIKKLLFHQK
# Guanine nucleotide-binding protein G(i) subunit alpha-1 (Homo sapiens), sequence (P63096 whole entry, looked up): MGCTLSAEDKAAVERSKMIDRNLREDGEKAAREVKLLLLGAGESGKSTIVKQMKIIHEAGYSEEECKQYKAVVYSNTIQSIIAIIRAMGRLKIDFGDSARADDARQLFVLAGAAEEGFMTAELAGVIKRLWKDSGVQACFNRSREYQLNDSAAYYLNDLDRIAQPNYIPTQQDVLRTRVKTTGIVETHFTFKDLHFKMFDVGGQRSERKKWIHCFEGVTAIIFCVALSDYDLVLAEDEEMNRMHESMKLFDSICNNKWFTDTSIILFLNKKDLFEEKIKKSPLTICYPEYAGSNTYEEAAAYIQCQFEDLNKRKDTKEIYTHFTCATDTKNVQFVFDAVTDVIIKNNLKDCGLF
# Pyruvate kinase PKM (Homo sapiens), sequence (P14618 whole entry, looked up): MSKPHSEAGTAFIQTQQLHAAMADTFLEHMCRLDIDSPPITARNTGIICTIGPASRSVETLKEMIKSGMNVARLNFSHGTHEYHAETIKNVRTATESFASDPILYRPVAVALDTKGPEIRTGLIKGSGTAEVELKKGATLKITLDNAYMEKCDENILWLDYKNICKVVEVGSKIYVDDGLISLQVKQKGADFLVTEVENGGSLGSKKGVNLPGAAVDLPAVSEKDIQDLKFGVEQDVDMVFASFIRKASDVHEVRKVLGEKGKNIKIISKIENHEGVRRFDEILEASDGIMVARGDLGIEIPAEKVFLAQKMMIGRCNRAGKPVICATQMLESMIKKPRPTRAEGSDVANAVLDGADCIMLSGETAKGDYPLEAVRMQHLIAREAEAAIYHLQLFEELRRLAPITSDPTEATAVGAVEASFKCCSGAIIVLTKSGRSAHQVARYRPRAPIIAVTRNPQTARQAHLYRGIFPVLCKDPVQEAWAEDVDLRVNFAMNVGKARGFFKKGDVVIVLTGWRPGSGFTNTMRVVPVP
# Cytochrome P450 2C9 (Homo sapiens), sequence (P11712 whole entry, looked up): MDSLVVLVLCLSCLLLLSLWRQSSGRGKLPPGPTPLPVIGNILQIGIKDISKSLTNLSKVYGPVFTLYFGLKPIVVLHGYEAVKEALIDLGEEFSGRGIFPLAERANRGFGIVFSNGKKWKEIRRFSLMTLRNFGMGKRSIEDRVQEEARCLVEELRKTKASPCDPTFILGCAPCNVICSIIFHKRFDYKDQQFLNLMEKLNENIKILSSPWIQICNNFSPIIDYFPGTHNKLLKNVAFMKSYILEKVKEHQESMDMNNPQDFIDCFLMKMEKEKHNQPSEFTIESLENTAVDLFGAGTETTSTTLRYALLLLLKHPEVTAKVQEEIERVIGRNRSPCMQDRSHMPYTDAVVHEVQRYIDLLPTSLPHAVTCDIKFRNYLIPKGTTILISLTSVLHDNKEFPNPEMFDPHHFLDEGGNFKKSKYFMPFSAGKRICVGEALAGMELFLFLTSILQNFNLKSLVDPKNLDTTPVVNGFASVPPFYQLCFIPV
compound,measurement,setting,value
CC(=O)[C@H]1[C@H](C#N)C[C@H]2[C@@H]3CC=C4C[C@@H](O)CC[C@]4(C)[C@H]3CC[C@@]21C,"activity change, negative = inhibition",[1]; at 17.2 µM (top of the series),5.31%
same,"activity change, negative = inhibition",[2]; at 17.2 µM (top of the series),9.39%
same,"activity, negative = inhibition",[3]; at 17.2 µM (top of the series),2.76%
same,Potency,[4],> 20.6 µM
same,Potency,[5],inactive
same,Potency,[6],inactive
C[C@@H](/C=C\c1cccc(Oc2ccc(F)cc2)c1)N(O)C(N)=O,"activity change, negative = inhibition",[1]; at 38 µM (top of the series),-29.9%
same,Potency,[7],1 µM (active) and 158 nM (active)
same,"activity change, negative = inhibition",[2]; at 38 µM (top of the series),-4.07%
same,"activity, negative = inhibition",[3]; at 38 µM (top of the series),13.8%
same,Potency,[4],> 46 µM
same,Potency,[8],> 46 µM
same,Potency,[9],inactive
same,Potency,[10],inactive
same,outcome,[11],inactive
same,Potency,[12],1.26 µM (active)
same,Potency,[13],inactive
same,Potency,[14],1.58 µM (active) and 3.98 µM (active)
same,outcome,[15],inactive
same,outcome,[16],inactive
same,Potency,[17],inactive
same,Potency,[5],inactive
same,Potency,[6],inactive
Fc1ccc(-c2nc3n(c2-c2ccncc2)CCS3)cc1,Potency,[12],15.8 µM (active)
same,Potency,[13],inactive
same,Potency,[5],inactive
same,Potency,[6],inactive
COc1ccc2[nH]c(I)c(CCNC(C)=O)c2c1,"activity change, negative = inhibition",[1]; at 38 µM (top of the series),-7.67%
same,"activity change, negative = inhibition",[2]; at 38 µM (top of the series),-1.64%
same,"activity, negative = inhibition",[3]; at 38 µM (top of the series),3.36%
same,Potency,[4],> 46 µM
same,Potency,[8],> 46 µM
same,Potency,[9],inactive
same,Potency,[10],inactive
same,Potency,[17],inactive
same,Potency,[5],inactive
same,Potency,[6],inactive
CCCCC[C@H](O)/C=C/C1=C(CCCCCCC(=O)O)C(=O)CC1,"activity change, negative = inhibition",[1]; at 17.2 µM (top of the series),-2.06%
same,"activity, negative = inhibition",[3]; at 17.2 µM (top of the series),0.776%
same,Potency,[4],> 20.6 µM
same,"activity change, negative = inhibition",[5],14% [at 6.83 µM]
same,"activity change, negative = inhibition",[6],-5.34% [at 3.88 µM]
NCCC[C@@H](N)C(=O)O,"activity change, negative = inhibition",[1]; at 7.69 µM (top of the series),-2%
same,"activity change, negative = inhibition",[2]; at 7.69 µM (top of the series),-0.481%
same,"activity, negative = inhibition",[3]; at 7.69 µM (top of the series),1.44%
same,"activity change, negative = inhibition",[9],6.02% [at 11.4 µM]
same,Potency,[10],inactive
same,Potency,[5],inactive
same,Potency,[6],inactive
N[C@H](Cc1ccc(Cl)cc1)C(=O)O,"activity change, negative = inhibition",[1]; at 38 µM (top of the series),25.5%
same,Potency,[7],31.6 µM (active)
same,"activity change, negative = inhibition",[2]; at 38 µM (top of the series),7.18%
same,"activity, negative = inhibition",[3]; at 38 µM (top of the series),-4.9%
same,Potency,[4],> 46 µM
same,Potency,[9],inactive
same,Potency,[10],inactive
same,outcome,[11],inactive
same,Potency,[18],inactive
same,Potency,[13],inactive
same,Potency,[14],inactive
same,outcome,[15],inactive
same,outcome,[16],inactive
same,Potency,[17],inactive
same,Potency,[5],inactive
same,Potency,[6],inactive
OCCOCCN1CCN(Cc2cccc(Oc3ccccc3)c2)CC1,Potency,[5],inactive
same,Potency,[6],inactive
CC(C)[C@H](CO)Nc1nc(Nc2cc(N)cc(Cl)c2)c2ncn(C(C)C)c2n1,Potency,[7],0.501 µM (active)
same,Potency,[4],> 46 µM
same,Potency,[8],> 46 µM
same,Potency,[9],inactive
same,Potency,[17],inactive
same,Potency,[5],inactive
same,Potency,[6],inactive
CCCCCCCCCCCCCCCC(=O)N[C@H](CN1CCOCC1)[C@H](O)c1ccccc1,"activity change, negative = inhibition",[5],6.98% [at 6.83 µM]
same,"activity change, negative = inhibition",[6],2.84% [at 3.88 µM]
